Reference: PubChem BioAssay (NCI)
About 83,000 compounds went through this panel and 20% of them were active in at least one assay; those are over-represented in the sample as a whole.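 Cell lines were cultured in 96-well plates, exposed to a single compound concentration, and assessed for percent growth 48 hours later.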 A number with no mark means an inactive call. Calls of active or inactive are those of the source. How the source made its calls: active means growth percent below 10; inactive means the rest.

What was measured:
Assay in all cases: NCI-60 one-dose screen, 48 h (100 = growth as untreated, 0 = no growth, -100 = all killed)
Conditions in all cases: 10 µM unless noted
NCI-H23 lung = tested on: NCI-H23 lung
NCI-H226 lung = tested on: NCI-H226 lung
NCI-H322M lung = tested on: NCI-H322M lung
HOP-62 NSCLC = tested on: HOP-62 NSCLC
NCI-H460 lung = tested on: NCI-H460 lung
HOP-92 NSCLC = tested on: HOP-92 NSCLC
NCI-H522 lung = tested on: NCI-H522 lung
A549/ATCC NSCLC = tested on: A549/ATCC NSCLC
786-0 renal = tested on: 786-0 renal
COLO 205 colon = tested on: COLO 205 colon
DU-145 prostate = tested on: DU-145 prostate
MALME-3M melanoma = tested on: MALME-3M melanoma
MDA-MB-231 breast = tested on: MDA-MB-231 breast
RXF 393 renal = tested on: RXF 393 renal
SF-268 CNS = tested on: SF-268 CNS
SF-295 CNS = tested on: SF-295 CNS
SF-539 CNS = tested on: SF-539 CNS
UACC-257 melanoma = tested on: UACC-257 melanoma
M14 melanoma = tested on: M14 melanoma

Compound | growth (NCI-H23 lung) | growth (NCI-H226 lung) | growth (NCI-H322M lung) | growth (HOP-62 NSCLC) | growth (NCI-H460 lung) | growth (HOP-92 NSCLC) | growth (NCI-H522 lung) | growth (A549/ATCC NSCLC) | growth (786-0 renal) | growth (COLO 205 colon) | growth (DU-145 prostate) | growth (MALME-3M melanoma) | growth (MDA-MB-231 breast) | growth (RXF 393 renal) | growth (SF-268 CNS) | growth (SF-295 CNS) | growth (SF-539 CNS) | growth (UACC-257 melanoma) | growth (M14 melanoma)
O=C1/C=C/[C@@H](O)[C@@H]2C[C@@H](O)C[C@H]2/C=C/CCC[C@H](CCc2ccc3ncccc3c2)O1 | -32.5% (active) | -28.7% (active) | 17.6% | 15.3% | 15% | 30.2% | -53.4% (active) | 19.2% | -50.2% (active) | -98.4% (active) | 13.5% | -17.8% (active) | -43% (active) | -32.6% (active) | 15.2% | 1.79% (active) | 19.2% | 19.3% | 6.52% (active)
C=CCn1c(-c2ccc(-c3nc4ccc(C)cc4[nH]3)cc2)n[nH]c1=S | 94.6% | 94.1% | 102% | 97.7% | 105% | 117% | 90.7% | 99.2% | 107% | 120% | 111% | 96.6% | 90.7% | 110% | 112% | 92.1% | 97% | 102% | 98%
C[C@@H](Nc1ncnc2ccc(-c3cnc(N)nc3)cc12)c1ccc(F)cc1 | 85.9% | 89.1% | 37.8% | 57.7% | 99.2% | 49.6% | 66.3% | 74% | 68.9% | 112% | 47.9% | 85.2% | 59.6% | 34.7% | 64.1% | 81.7% | 95.3% | 94.8% | 82.7%
Cc1cc2cc3ccc(N(C)C)cc3nc2cc1N | -25.6% (active) | -28.4% (active) | -5.9% (active) | -39.1% (active) | -70.9% (active) | -4.62% (active) | -49.9% (active) | -18.7% (active) | 8.26% (active) | -67.7% (active) | -50.3% (active) | -5.97% (active) | -18.4% (active) | -38% (active) | 0.225% (active) | 2.71% (active) | -4.96% (active) | -1.21% (active) | -13.4% (active)
c1ccc(Cn2cnc3ccc(-c4nc(-c5ccc6c(c5)ncn6C5CCCCC5)cn5ccnc45)cc32)cc1 | -22.8% (active) | -63.1% (active) | 16% | -9.39% (active) | -20.3% (active) | -83.6% (active) | -35.2% (active) | -5.05% (active) | -19.4% (active) | -29.9% (active) | -28.2% (active) | -15.4% (active) | -70.1% (active) | -76.9% (active) | -0.106% (active) | -81.4% (active) | -77.6% (active) | -32.7% (active) | -4.44% (active)
COc1ccc(-c2nc([C@@H](C)Sc3nc(N)cc(N)n3)c(C)s2)cc1OCCN1CCOCC1 | 103% | 95.7% | 109% | 94.5% | 110% | 95.3% | 87% | 96.2% | 104% | 116% | 111% | 102% | 66.6% | 96% | 102% | 97.6% | 111% | 100% | 114%
CC(=O)OC[C@]12CC[C@@H](C(=O)CBr)[C@@H]1[C@H]1CC[C@@H]3[C@@]4(C)CC[C@H](OC(C)=O)C(C)(C)[C@@H]4CC[C@@]3(C)[C@]1(C)CC2 | 95.4% | 100% | 103% | 103% | 105% | 96% | -63.9% (active) | 106% | 95.1% | 101% | 100% | 89.2% | 110% | 99.7% | 89.9% | 106% | 91.7% | 108% | 87.2%
O=C(NNc1nc2c(F)cccc2n2cccc12)c1cnccn1 | 24.8% | 31.7% | 25.5% | 30.2% | 11.6% | 67.4% | 2.24% (active) | 15.7% | 27.4% | -4% (active) | 26.2% | 18.3% | 31.7% | 37.5% | 30.6% | 8.17% (active) | -0.386% (active) | 16.2% | 3.21% (active)
CCOC(=O)CC1CSC(N/N=C/c2ccc(-n3cccn3)cc2)=N1 (stereo not given) | 101% | 95% | 104% | 105% | 107% | 99.3% | 99.1% | 93.1% | 108% | 126% | 108% | 113% | 101% | 105% | 103% | 107% | 107% | 96.2% | 107%
Oc1cccc(CCc2ccc(Oc3cc(CCc4cccc(O)c4)cc(O)c3O)cc2)c1 | 89% | 84.4% | 81.8% | 92.5% | 66.4% | 53.5% | -8.62% (active) | 83% | 92.8% | 111% | 88.8% | 110% | 72.8% | 81% | 51.7% | 96.7% | 73.9% | 95.6% | 81.2%
C=C(C)[C@@H]1CC[C@]2(C(=O)N[C@@H](Cc3ccccc3)C(=O)OC)CC[C@]3(C)[C@H](CC[C@@H]4[C@@]5(C)CCC(=O)C(C)(C)[C@@H]5CC[C@]43C)[C@@H]12 | 86.7% | 94.6% | 93.4% | 94% | 81.3% | 57.6% | 79.7% | 79% | 85.8% | 94.5% | 92.7% | 102% | 102% | 101% | 78% | 78.8% | 93.7% | 104% | 87.8%
OCc1cnccc1NCCCCOc1ccc(Oc2ccccc2)cc1 | 46.6% | 70.1% | 94.7% | 72.1% | 69.6% | 43% | 62.9% | 78.3% | 56.8% | -10.4% (active) | 80.2% | 58% | 62.6% | 66.1% | 80.9% | 51.5% | 67.3% | 54.5% | 53.6%
O=C(/C(=C/c1ccc([N+](=O)[O-])cc1)SCc1ccc(F)cc1)c1ccc(F)cc1 | 74.8% | 86.9% | 85.9% | 93.6% | 90.7% | 90.2% | 52.2% | 91.4% | 78.7% | 94.7% | 94.6% | 88.8% | 76.1% | 97% | 80.8% | 93.2% | 105% | 108% | 82.8%
Cc1c(C)c([N+](=O)[O-])c(C)c([N+](=O)[O-])c1C | 116% | 108% | 115% | 121% | 112% | 79.2% | 77.2% | 98.2% | 95.4% | 122% | 104% | 111% | 101% | 108% | 106% | 97.6% | 107% | 105% | 108%
N#Cc1c(-c2ccccc2)nc2c(c(-c3ccccc3)nn2-c2ccccc2)c1-c1ccc(O)cc1 | 44.1% | 54% | 66.9% | 25.3% | 9.14% (active) | 50.1% | 0.943% (active) | 41.4% | 3.44% (active) | 41.9% | 49.4% | 43.8% | 23.8% | -17.6% (active) | 55.5% | -43.1% (active) | 23.3% | 71.3% | 56.4%
